The text below walks through data of PubChem BioAssay (NCATS).

Records with an inconclusive call do not appear. Entries that show only a call come without a potency. Active and inactive are the calls of the source. Calls come from the whole dose curve; as a rule, active = well fitted cell-killing curve with a large enough effect; inconclusive = small, poorly fitted or top-dose-only effect; inactive = flat fitted curve, though single readings scatter.
Potency is the fitted concentration of half-maximal effect.

This experiment is described as follows: qHTS of pediatric cancer cell lines to identify multiple opportunities for drug repurposing: Primary screen for DAOY cells (AID 1347090). Note: nearly all actives have a fitted effect of over 55% in size. The conditions noted are these: DAOY medulloblastoma viability, CellTiter-Glo luminescence, 48 h; series mostly up to 46 µM. An excerpt:
Drug repurposing or repositioning has been offered as a strategy for drug development in oncology programs. This approach has special potential for childhood cancers and other rare or orphan diseases, where the expected return on new drug development has been a disincentive to pharmaceuticals.
In this project we exploit the poly-pharmacology of drugs to discover new indications via phenotypic screening of a panel of 19 well-characterized cell lines derived from solid tumors seen in children and adolescents. The goal is to identify approved drugs with previously unrecognized anticancer properties that has the potential to reveal new mechanisms and biological processes involved in carcinogenesis or drug resistance. We employed a titration-based paradigm (quantitative high-throughput screening or qHTS), where all compounds were tested at multiple concentrations for their effect on cell viability. Concentration-response curves (CRCs) were derived directly from the primary screen, and both potency and efficacy values were used to identify compounds with robust bioactivity profiles. We screened the NIH Chemical Genomics Center (NCGC) Pharmaceutical Collection (NPC) and Mechanism Interrogation Plate (MIPE) small molecule collections of approved and investigational compounds against these cell lines; and measured metabolically active cells after 48 hours of compound treatment as a proxy for cell viability.
Assay Submitter: Nathalia J. Martinez, National Center for Advancing Translational Sciences, National Institutes of Health, Rockville, MD, USA; email: natalia.martinez@nih.gov
[1] Shen, M et al. Quantitative high-throughput phenotypic screening of pediatric cancer cell lines identifies multiple opportunities for drug repurposing. Oncotarget 2017 Dec 19;9(4):4758-4772. PMID 29435139.
The cells were obtained from University of North Carolina (UNC), Pediatric Preclinical Testing Program (PPT), and Coriell Institute (CI).
qHTS cell viability assay:
Cells were assayed in growth media at a density of 500-1,000 cells/well. Five microliters of cells were dispensed into 1,536-well, white, solid-bottom, TC-treated plates (Greiner Bio One) using a multidrop dispenser and incubated at 37 degrees C, 5% CO2, under a humidified atmosphere for 5 hours. Twenty-three nanoliters of compounds and controls (neutral control DMSO or positive control bortezomib at final concentration of 2.3 µM) were subsequently transferred by Kalypsys pintool. For primary screens, the MIPE collection was tested at 11-point dilutions (final concentrations range from 0.78 nM to 46 µM) and the NPC collection at 8-point dilutions (final concentrations range from 0.59 nM to 46 µM). Compounds tested in follow-up screens were assayed at 11-point dilutions. Cells were incubated for 48 hours, followed by addition of 3 uL of CellTiter-Glo (Promega). After a 15 min incubation at room temperature, samples were analyzed for luminescence intensity using a ViewLux High-throughput CCD imager equipped with clear filters.
(In general: In qHTS, concentration-response curves come from the screen itself.)
As for `CCCCN(CCCC)C(C(N)=O)c1ccc(OC)cc1` (stereo not given), the Potency result was “inactive”.

Turning to `COc1ccc(OC(=O)N(CC(=O)O)Cc2ccc(OCCc3nc(-c4ccccc4)oc3C)cc2)cc1`, the Potency result was “inactive”.

In the case of `CCOC(=O)c1cc(=O)c2c(OCC(COc3cccc4oc(C(=O)OCC)cc(=O)c34)OC(=O)[C@@H](N)CCCCN)cccc2o1`, the Potency result is “inactive”.

Regarding `O=C(COCCOCCOCC(=O)Nc1c(I)cc(I)c(C(=O)O)c1I)Nc1c(I)cc(I)c(C(=O)O)c1I`, the Potency result was “inactive”.

For `Cc1ccc(C(=O)C(=O)O)cc1C`, the Potency result was “inactive”.

As for `CCC1=C[C@@H]2CN(C1)Cc1c([nH]c3ccccc13)[C@@](C(=O)OC)(c1cc3c(cc1OC)N(C)[C@H]1[C@@](O)(C(=O)OC)[C@H](OC(C)=O)[C@]4(CC)C=CCN5CC[C@]31[C@@H]54)C2`, the Potency was 0.0531 µM (active).

As for `O=C(O)Cn1cnnn1`, the Potency entry is “inactive”.

Regarding `COc1ccc2cc(C=O)ccc2c1`, the Potency result is “inactive”.

As to `CC(=O)OC/C=C(C)/C=C/C=C(C)/C=C/C1=C(C)CCCC1(C)C`, the Potency entry is “inactive”.

With `O=C1Cc2cc(Cl)ccc2N1`, the Potency result is “inactive”.

For the compound `OCCc1ccccc1`, the Potency entry was “inactive”.

Turning to `COC(=O)CCCCC(CCSS/C(CCO)=C(\C)N(C=O)Cc1cnc(C)nc1N)SC(C)=O` (stereo not given), the Potency result is “inactive”.

`CC(C)C(=O)Nc1cccc(C(F)(F)F)c1`: the Potency entry was “inactive”.

For the compound `C1=CC2C3C=CC(C3)C2C1` (stereo not given), the Potency result was “inactive”.

As for `COc1cc2c(cc1OC)C(=O)CC2`, the Potency result was “inactive”.

With `NS(=O)(=O)c1ccc(N2CCCCS2(=O)=O)cc1`, the Potency result is “inactive”.

For `C[C@H](N)C(=O)N[C@@H](C)C(=O)NC1[C@H]2CN(c3nc4c(cc3F)c(=O)c(C(=O)O)cn4-c3ccc(F)cc3F)C[C@@H]12` (stereo not given in full), the Potency entry was “inactive”.

Regarding `CC1(C)O[C@@H]2C[C@H]3[C@@H]4CCC5=CC(=O)C=C[C@]5(C)[C@@]4(F)[C@@H](O)C[C@]3(C)[C@]2(C(=O)CO)O1`, the Potency result is “inactive”.

On to `NC(=O)NS(=O)(=O)c1ccc(Cl)cc1`, for which the Potency entry is “inactive”.

In the case of `OC1(c2ccc(Cl)cc2)CCNCC1`, the Potency result is “inactive”.

For the compound `C=CC[N+]1([C@H]2C[C@H]3[C@@H]4CC[C@H]5C[C@H](OC(C)=O)[C@@H](N6CCCCC6)C[C@]5(C)[C@H]4CC[C@]3(C)[C@H]2OC(=O)CC)CCCCC1`, the Potency result is “inactive”.

Regarding `Oc1cccc2[nH]ccc12`, the Potency result was “inactive”.

As to `CC(=O)N[C@@H](CCC(N)=O)C(=O)O`, the Potency entry is “inactive”.

As for `CN1CCN(N)CC1`, the Potency entry is “inactive”.

For the compound `CC1c2ccccc2CN1NC(=O)c1ccc(Cl)c(S(N)(=O)=O)c1` (stereo not given), the Potency result is “inactive”.

As to `C[C@H]1NCc2cc(-c3ccc4c(=O)c(C(=O)O)cn(C5CC5)c4c3OC(F)F)ccc21`, the Potency result is “inactive”.

Regarding `CC(C)(C)c1cc(C=O)cc(C(C)(C)C)c1O`, the Potency entry is “inactive”.

Turning to `CCCCNc1ccc(C(=O)OCCN(CC)CC)cc1`, the Potency entry is “inactive”.

Turning to `COc1cc(OC)nc(O[C@H](C(=O)O)C(OC)(c2ccccc2)c2ccccc2)n1`, the Potency result was “inactive”.

As to `CC(C)(C)C(=O)OCOC(=O)C1N2C(=O)CC2S(=O)(=O)C1(C)C` (stereo not given), the Potency result is “inactive”.

For the compound `CCC(=O)Oc1ccc2c(c1)CC[C@@H]1[C@@H]2CC[C@@]2(C)[C@H]1C[C@@H](OC(=O)CC)[C@@H]2OC(=O)CC`, the Potency result was “inactive”.

With `CCCC(=O)OCOC(=O)C1=C(C)NC(C)=C(C(=O)OC)C1c1cccc(Cl)c1Cl` (stereo not given), the Potency entry is “inactive”.

For the compound `Nc1c2ccccc2nc2ccccc12`, the Potency is 21.1 µM (active).

As for `CCOc1ccccc1OCC1CNCCO1` (stereo not given), the Potency entry is “inactive”.

Regarding `O=C(Nc1ccc(S(=O)(=O)N2CCOCC2)cc1)c1cc(Cl)ccc1NS(=O)(=O)c1ccc(Cl)s1`, the Potency result is “inactive”.

As to `CC(=O)OC[C@H]1O[C@@H](OC(C)=O)[C@H](OC(C)=O)[C@@H]1OC(C)=O`, the Potency entry was “inactive”.

As for `Nc1nnnn1-c1ccccc1`, the Potency entry was “inactive”.

As to `C=C(C)C(=O)OCC(O)CO` (stereo not given), the Potency entry was “inactive”.

For the compound `CC(C)OP(=O)(CP(=O)(OC(C)C)OC(C)C)OC(C)C`, the Potency entry was “inactive”.

As to `CCCCOCCOC(=O)c1cccnc1`, the Potency entry was “inactive”.
